From the supplement of paper PMC3545927
This is one part of the list. No count for the full screen is at hand.

B1: HC437 (peptide)
chain: CATWMNSTGFAGNASASA
B2: HC1931 (peptide)
chain: CATTPCSGSDAGNASASA
B3: FS-2578 (peptide)
chain: CARPKRLDSAAGNASASA
B4: FS-1070 (peptide)
chain: CARPSRKRRSAGNASASA
B5: FS-2579 (peptide)
chain: CARPKRYFTIAGNASASA
B6: FS-1157 (peptide)
chain: CARHIRKRRSAGNASASA
B7: FS-2054 (peptide)
chain: CARPKRADTFAGNASASA
B8: HC914 (peptide)
chain: CARPSGMFDSAGNASASA
B9: FS-2055 (peptide)
chain: CARPKRCPRSAGNASASA
B10: HC2545 (peptide)
chain: CASTPCSALLAGNASASA
B11: HC1565 (peptide)
chain: CATTPLARAAAGNASASA
B12: HC604 (peptide)
chain: CADITKLLLAAGNASASA
B13: FS-1299 (peptide)
chain: CAAGKRKRRSAGNASASA
B14: FS-425 (peptide)
chain: CAGERRKRRSAGNASASA
B15: FS-659 (peptide)
chain: CAGSHMKRRSAGNASASA
B16: FS-649 (peptide)
chain: CAEISRKRRSAGNASASA
B17: HC1559 (peptide)
chain: CAAGKRVYYLAGNASASA
B18: FS-21 (peptide)
chain: CAEIKRKWRSAGNASASA
B19: FS-230 (peptide)
chain: CAEFERRWRSAGNASASA
B20: HC2343 (peptide)
chain: CAEVACHRPSAGNASASA
B21: HC451 (peptide)
chain: CACPTDCFRKAGNASASA
B22: HC571 (peptide)
chain: CAVVLVGLMAAGNASASA
B23: HC1607 (peptide)
chain: CASLHSYSPGAGNASASA
B24: HC2153 (peptide)
chain: CARVVTSTWVAGNASASA
B25: FS-3118 (peptide)
chain: CARVKKSVEVAGNASASA
B26: DV4 (peptide)
chain: CARKKRSVVVAGNASASA
B27: HC874 (peptide)
chain: CAPTSGDVVVAGNASASA
B28: FS-2840 (peptide)
chain: CARVKRSVVVAGNASASA
B29: HC2230 (peptide)
chain: CAEVVTSTVVAGNASASA
B30: FS-2327 (peptide)
chain: CARCRRCVVVAGNASASA
B31: HC2198 (peptide)
chain: CAEVTTSTWVAGNASASA
B32: HC415 (peptide)
chain: CAFTPSPVVVAGNASASA
B33: HC1324 (peptide)
chain: CAPRKKRTVVAGNASASA

Molecular target: furin, P09958
Sequence (P09958 whole entry): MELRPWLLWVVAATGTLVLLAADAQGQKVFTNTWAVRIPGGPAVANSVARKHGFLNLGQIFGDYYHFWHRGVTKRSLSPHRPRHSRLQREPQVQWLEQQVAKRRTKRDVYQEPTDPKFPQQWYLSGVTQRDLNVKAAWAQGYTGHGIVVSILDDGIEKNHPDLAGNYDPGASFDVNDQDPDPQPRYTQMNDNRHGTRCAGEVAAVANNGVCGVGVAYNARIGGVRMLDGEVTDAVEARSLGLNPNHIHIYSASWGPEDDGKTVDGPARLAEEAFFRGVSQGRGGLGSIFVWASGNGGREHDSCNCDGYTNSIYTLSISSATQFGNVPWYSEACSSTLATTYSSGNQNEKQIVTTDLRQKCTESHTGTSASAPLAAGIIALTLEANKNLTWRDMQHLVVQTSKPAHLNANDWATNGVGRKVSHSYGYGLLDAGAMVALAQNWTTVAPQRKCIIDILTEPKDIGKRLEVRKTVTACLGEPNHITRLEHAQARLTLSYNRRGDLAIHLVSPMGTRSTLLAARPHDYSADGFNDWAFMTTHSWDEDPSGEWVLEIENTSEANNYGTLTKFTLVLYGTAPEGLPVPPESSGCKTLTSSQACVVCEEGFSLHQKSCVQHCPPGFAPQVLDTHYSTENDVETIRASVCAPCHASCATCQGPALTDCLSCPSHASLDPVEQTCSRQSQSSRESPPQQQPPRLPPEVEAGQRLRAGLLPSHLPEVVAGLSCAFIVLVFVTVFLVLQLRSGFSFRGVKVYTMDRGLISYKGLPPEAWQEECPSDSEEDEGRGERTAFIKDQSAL
Assay: furin cleavage Z-score vs untreated control; higher = more cleavage, active = 3.5 or more, inactive = 1 or less, 8 variable residues between constant flanks
In short: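 The cleavage Z-score is the log read count relative to furin-free reactions, lowess-adjusted and scaled by median absolute deviation. Counts came from sequencing DNA released from bead-bound 8-mer peptide–cDNA fusions after digestion with purified furin for 7.5, 15 or 30 min.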
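Also: purified furin at 1:10 enzyme:substrate in 50 mM HEPES pH 7.5.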

Sequence | furin cleavage Z-score (7.5 min) | furin cleavage Z-score (15 min) | furin cleavage Z-score (30 min)
B1 | 0.658 (inactive) | 2.27 | -0.141 (inactive)
B2 | -0.759 (inactive) | -0.942 (inactive) | -0.913 (inactive)
B3 | -0.648 (inactive) | -0.15 (inactive) | 0.332 (inactive)
B4 | 12.8 (active) | 11.6 (active) | 9.65 (active)
B5 | -0.409 (inactive) | -0.643 (inactive) | -0.0555 (inactive)
B6 | 13.5 (active) | 13.3 (active) | 9.11 (active)
B7 | 5.65 (active) | 7.21 (active) | 7.85 (active)
B8 | -0.826 (inactive) | -0.415 (inactive) | -0.285 (inactive)
B9 | 7.03 (active) | 6.47 (active) | 5.65 (active)
B10 | 0.599 (inactive) | 1.06 | 0.284 (inactive)
B11 | -0.63 (inactive) | 1.08 | -0.687 (inactive)
B12 | -1.43 (inactive) | 0.163 (inactive) | 0.0126 (inactive)
B13 | 12.8 (active) | 14.7 (active) | 10.5 (active)
B14 | 14.4 (active) | 13.6 (active) | 11 (active)
B15 | -0.564 (inactive) | 0.785 (inactive) | 1.98
B16 | 10.9 (active) | 9.94 (active) | 7.56 (active)
B17 | -0.901 (inactive) | 0.829 (inactive) | -0.892 (inactive)

Sequence | furin cleavage Z-score (7.5 min) | furin cleavage Z-score (15 min) | furin cleavage Z-score (30 min)
B18 | 2.15 | 3.65 (active) | 5.04 (active)
B19 | -1.8 (inactive) | -0.415 (inactive) | 0.059 (inactive)
B20 | 0.99 (inactive) | 0.762 (inactive) | 1.27
B21 | 0.183 (inactive) | -0.762 (inactive) | -0.961 (inactive)
B22 | -0.371 (inactive) | 0.0646 (inactive) | -0.205 (inactive)
B23 | -1.22 (inactive) | 0.427 (inactive) | 0.0666 (inactive)
B24 | 1.81 | 1.03 | 0.0503 (inactive)
B25 | 4.33 (active) | 7.31 (active) | 8.17 (active)
B26 | 9.41 (active) | 10.1 (active) | 9.47 (active)
B27 | -0.612 (inactive) | 0.813 (inactive) | -0.497 (inactive)
B28 | 8.15 (active) | 9.71 (active) | 8.81 (active)
B29 | -0.163 (inactive) | -0.129 (inactive) | -0.367 (inactive)
B30 | -0.669 (inactive) | 0.654 (inactive) | 1.36
B31 | -0.604 (inactive) | 0.139 (inactive) | -0.711 (inactive)
B32 | -0.406 (inactive) | -0.269 (inactive) | -0.296 (inactive)
B33 | 11.4 (active) | 13.7 (active) | 11.3 (active)
